From the supplement of paper PMC3334620
Over roughly 33,000 sequences, “E-score (-0.5 to 0.5)” has its median near -0.021; the highest 2% begin near 0.32. The entries come from a sample that favours the highest values as a whole.

Biological target: T1, Zap1 (UniProt P47043)
T1 sequence: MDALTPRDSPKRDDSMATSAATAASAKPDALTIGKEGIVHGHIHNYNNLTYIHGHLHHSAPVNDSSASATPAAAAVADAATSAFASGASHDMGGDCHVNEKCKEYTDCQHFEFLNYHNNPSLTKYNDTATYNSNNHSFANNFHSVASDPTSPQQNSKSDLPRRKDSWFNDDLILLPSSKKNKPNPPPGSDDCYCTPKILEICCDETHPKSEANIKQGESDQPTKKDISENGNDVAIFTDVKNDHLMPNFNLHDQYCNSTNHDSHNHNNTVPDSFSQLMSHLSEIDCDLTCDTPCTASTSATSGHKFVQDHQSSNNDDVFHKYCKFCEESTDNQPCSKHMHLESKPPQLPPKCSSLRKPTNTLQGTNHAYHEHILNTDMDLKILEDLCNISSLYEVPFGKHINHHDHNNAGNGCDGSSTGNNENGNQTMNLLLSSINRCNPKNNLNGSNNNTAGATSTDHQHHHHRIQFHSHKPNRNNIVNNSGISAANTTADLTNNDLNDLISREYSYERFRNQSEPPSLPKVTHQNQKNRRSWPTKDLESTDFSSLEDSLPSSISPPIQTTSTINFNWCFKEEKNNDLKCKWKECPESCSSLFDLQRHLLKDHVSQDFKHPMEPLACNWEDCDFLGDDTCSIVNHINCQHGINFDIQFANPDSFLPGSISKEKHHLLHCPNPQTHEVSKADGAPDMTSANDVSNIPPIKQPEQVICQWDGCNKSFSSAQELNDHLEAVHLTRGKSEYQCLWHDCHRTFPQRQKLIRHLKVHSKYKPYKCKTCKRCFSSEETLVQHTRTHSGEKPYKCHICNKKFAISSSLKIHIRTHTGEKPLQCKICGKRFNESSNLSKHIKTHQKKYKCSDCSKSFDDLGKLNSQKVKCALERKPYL
Experiment: PBM E-score (8-mer binding enrichment) (E-score (-0.5 to 0.5)); higher = stronger / more preferred TF binding
Conditions: protein concentration: 200 nM; construct: GST-full length
How it was run: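 GST-tagged yeast TFs (full-length or DNA-binding domain) were made by PURExpress in vitro transcription/translation and applied at about 100-200 nM to universal all-10-mer Agilent arrays. The arrays were made double-stranded by primer extension, on fresh or once-stripped slides. Bound protein was detected with fluorescent anti-GST, and scans were normalised with masliner. Each ungapped eight-base word, pooled with its reverse complement, received an E-score (modified Wilcoxon-Mann-Whitney statistic) from the Universal PBM Analysis Suite.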

Sequence	PBM E-score
ACCCTGTC	0.193
CTGGAGGA	-0.216
GCAGGGTA	0.373
GCGGTTCC	0.217
ATTTGCCG	-0.168
CTAGGGTC	0.309
AGGAACAA	0.00761
ATATGGGG	-0.0334
AAGTTACG	0.17
CTTAACCA	0.376
ACCCTGGG	0.376
AACCACAA	0.34
GCAAGATA	0.0727
CTGAAGTA	0.0214
ACACCCTC	0.312
ACGTTAAG	-0.0481
ATACCTCG	0.338
GACCCCAC	0.243
ACCCTGCG	0.422
CCCTTTTA	0.0826
ATAGGTAG	0.172
GAAGGTTA	0.437
GGTTAAGA	0.364
GTGCTGAA	-0.117
ACGACCCA	0.2

Sequence	PBM E-score
TACCTTAA	0.296
AACCTAAT	0.204
CACCACTG	-0.0127
AAGAACTC	0.0396
ATCTATCG	-0.167
ACGTTAAA	0.101
AAGTACCC	0.34
CCAACCAC	0.256
AGGGTCCC	0.32
ATGGGTTC	0.116
GCTAAAAC	0.0736
AAGGGAAC	0.0495
ACCGCAAT	0.319
CAGGTAAC	0.254
TGTTAAAA	0.0204
AAATGGAG	-0.132
GTTATAAA	0.279
AGGGTATA	0.407
GAAGGTGC	0.0253
AGAGGTCG	0.304
GCAACCCA	0.294
ACGTCTAG	-0.0284
ACAAGGGG	-0.128
AGGTCAGA	0.149
AACTTGAG	-0.143

Sequence	PBM E-score
CGCTATAG	-0.238
CCGCCCAC	0.0267
AAGGGTCT	0.136
CTATGATA	0.00378
CTGACCCA	-0.11
CGGTTTAA	0.0515
ACAACCCC	0.321
TAAGGTCA	0.341
ACGTCACC	0.0378
CACCCCTA	0.0983
CGGTGACG	0.0241
CCAAAAAG	0.248
AACAGCGG	-0.195
AAAAGCGT	-0.06
AAGACCCC	0.323
CATTGGAG	-0.0511
AACCTTAA	0.352
AGCCCAAC	-0.0986
CAGTACTG	-0.118
CGGTTTCA	0.03
ATGACCGA	0.0244
GAATGGCC	0.188
CTCCAGAC	-0.165
TATGGGGA	0.145
CCCACCCC	0.149

Sequence	PBM E-score
TACCTTCA	0.255
TAGGTTAA	0.319
CGAGGGGC	0.0476
CGAGGTTA	0.455
CCCCACCG	0.163
GGTCATTA	0.321
TTACACAA	0.21
AAAGGGGT	0.32
CATATGGA	-0.057
AGCTACAT	-0.263
CGGGTAAA	0.144
GCTCGAGC	-0.169
AGTGCAAC	0.0909
TCCAAGAA	-0.0864
CAAACCTA	0.166
ATATCCTG	0.103
AGATACCA	0.137
CCGGGTTC	0.247
CTGTACTA	0.0369
CCCCTAAC	0.232
AGGGTACC	0.461
GCCATCCA	-0.197
GCCACCCA	-0.0281
AAACCTTG	0.0789
ACGGTCAT	0.359

Sequence	PBM E-score
GGCGATCA	-0.283
GTAGGGAA	-0.112
AGGTATCA	0.116
TATTAGGA	0.0916
ATGTAACC	0.395
ACCCGAAA	0.328
TTCTTCAA	0.0925
AAGTTGCG	0.0515
AAACCCTC	0.175
AGAGACCA	0.121
CCCCTGCG	-0.17
CATGGGAG	0.0124
CGATAGAG	-0.236
GGTTATCA	0.445
GACCCGAA	0.175
TACCGCGA	0.328
ATGGTAGA	-0.00844
AGCACCCG	0.125
AGAGTAAG	0.0042
GTGCGCCA	-0.175
CAACCTTC	0.313
GCATAACA	0.0518
CCAAAACC	0.331
CTGCGCAC	-0.0749
ACTATGGC	-0.0314

Sequence	PBM E-score
CGAGGTTC	0.22
AGTGACCA	0.247
CATCGACC	-0.0318
CTAGTTCA	-0.00273
TACCCCGA	0.34
AGTACCCA	0.289
ACCCAAGA	0.152
CGTTTGGA	0.0241
CACCCTCG	0.234
GATAGCTA	-0.298
CGCAACCA	0.283
ATGGGGTA	0.326
GACAACCC	0.35
CTTTCGCC	-0.179
ATTCACTA	0.0664
GATGGTAC	0.199
ACCTAGGA	0.159
AACCCATA	0.391
ATCCTCCG	-0.238
GGAGGCAA	-0.188
ATCCAGAA	0.159
GTGGGTAA	0.0319
ATTGCGAA	-0.0714
CTTTCTTC	-0.0581
ATATCAGA	0.0906

Sequence	PBM E-score
TAGACTGA	-0.182
TATACTAA	0.0714
CCCAACCA	0.123
AACTAAGG	0.017
GACCACAA	0.185
CAGTACCC	0.313
GGCTCAGA	-0.101
CGTTCCCA	-0.125
AACAACCG	0.1
GCGCTGTA	-0.043
ACTTTAGC	-0.16
CGAGCGTA	-0.102
AGTGACCG	0.115
CAACCCTA	0.442
AGGTGGGC	-0.0375
ACAAGTCC	-0.0469
ACAATACC	0.252
AAAAGCAG	-0.0944
GAAGTGGC	-0.106
ACCGGTTA	0.372
ACACTCAA	0.139
AATGACCG	0.216
ACGTAGGA	-0.12
GGAACCAC	0.0961
